PubChem BioAssay AID1850 (Southern Research Specialized Biocontainment Screening …, 2009)
About 1,000 (0.32%) of roughly 310,000 compounds were called active. The rule behind the calls is not given here. The list is a sample of the results. Potency and affinity values are given separately.

experiment: PhoP regulon inhibitors, Salmonella typhi PhoP promoter GFP reporter, confirmatory (AID 1850); conditions: fluorescence, 4 h, at 50 µM, stronger effect = higher value;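 note: 0% = induced wells with vehicle and 100% = uninduced wells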

SMILES | inhibition
COc1ccc(S(=O)(=O)N2CCCC2CNC(=O)C(=O)NCCc2ccccc2)cc1 (stereo not drawn) | 0.4% (inactive)
O=C(Nc1cc(C(F)(F)F)ccc1N1CCOCC1)C1=NN(c2ccccc2)C(=O)CC1 | 0.11% (inactive)
Cc1ccccc1-c1nnn(CC(=O)N(C)CC(=O)Nc2ccccc2C(F)(F)F)n1 | 6.76% (inactive)
COc1c[nH]n(-c2ccccc2)c(=O)c1=O | 5.23% (inactive)
CN(C)CCCNC(=O)c1ccc(-c2ccccc2)cc1 | 12.6% (inactive)
C=CCNC(=O)c1ccc(-c2nc(-c3ccccc3)cs2)cc1 | 0.25% (inactive)
CC1CCCCC12NC(=O)N(CC(=O)NCc1ccc3c(c1)OCO3)C2=O (stereo not drawn) | 5.06% (inactive)
N#Cc1cc2c(nc1SCC(=O)O)CCCCC2 | 9.95% (inactive)
CCN(CC)CCNC(=O)c1cn(CC)c2cc(N3CCN(C(=O)c4ccco4)CC3)c(F)cc2c1=O | 5.87% (inactive)
CCCCNC(=O)c1cn(CC)c2cc(N3CCN(C)CC3)c(F)cc2c1=O | -13.3% (inactive)
CCn1cc(C(=O)NCc2ccccc2)c(=O)c2cc(F)c(N3CCN(C(=O)c4ccco4)CC3)cc21 | -5.58% (inactive)
CCn1cc(C(=O)NCC(C)C)c(=O)c2cc(F)c(N3CCN(C(=O)c4ccco4)CC3)cc21 | 1.03% (inactive)
CCN(CC)CCNC(=O)c1cn(CC)c2cc(N3CCN(C)CC3)c(F)cc2c1=O | -0.07% (inactive)
CCCNC(=O)c1cn(CC)c2cc(N3CCN(C(=O)c4ccco4)CC3)c(F)cc2c1=O | 1.38% (inactive)
CCn1cc(C(=O)NCCC(C)C)c(=O)c2cc(F)c(N3CCN(C)CC3)cc21 | 5.29% (inactive)
CCn1cc(C(=O)NCc2cccc(F)c2)c(=O)c2cc(F)c(N3CCN(C(=O)c4ccco4)CC3)cc21 | -0.01% (inactive)
COc1ccc(C(C)NC(=O)Cc2cccs2)cc1 (stereo not drawn) | 1.87% (inactive)
O=C(Nc1nnc(Cc2ccccc2F)s1)c1ccccc1Cl | -2.4% (inactive)
O=C(COC(=O)C1CCN(c2ccc(C(F)(F)F)cn2)CC1)NCc1ccc(F)cc1 | 2.12% (inactive)
CC(Oc1ccccc1)C(=O)Nc1ccc(S(=O)(=O)Nc2nccs2)cc1 (stereo not drawn) | -2.94% (inactive)

SMILES | inhibition
COC(=O)c1c(C(=O)OC)c(-c2ccc(OC)cc2)n2c1CS(=O)(=O)C2 | -2.28% (inactive)
CCOc1ccccc1N(CC(=O)N1CCOCC1)S(=O)(=O)c1ccccc1 | 11.6% (inactive)
CCOc1ncccc1C(=O)Nc1cccc(Cl)c1Cl | -6.65% (inactive)
COC(=O)c1ccc(C)c(NC(=O)CCc2cc(OC)c(OC)c(OC)c2)c1 | 8.83% (inactive)
COc1cc(/C=N/NC(=O)c2ccncc2)cc(OC)c1OC | 6.9% (inactive)
COc1cccc(C(O)c2cnc(C(C)C)n2C)c1 (stereo not drawn) | 5.41% (inactive)
CCCC(=O)Nc1c2c(nn1-c1ccc(F)cc1)CS(=O)(=O)C2 | -3.29% (inactive)
CCn1cc(C(=O)NN)c(=O)c2cc(F)c(N3CCN(C)CC3)cc21 | 3.76% (inactive)
CCn1cc(C(=O)N[C@H](C)c2ccccc2)c(=O)c2cc(F)c(N3CCN(C)CC3)cc21 | 2.31% (inactive)
CCn1cc(C(=O)NN)c(=O)c2cc(F)c(N3CCOCC3)cc21 | -10.2% (inactive)
CCn1cc(C(=O)NCC2CCCO2)c(=O)c2cc(F)c(N3CCN(C)CC3)cc21 (stereo not drawn) | 1.91% (inactive)
CCCCCCNC(=O)c1cn(CC)c2cc(N3CCN(C)CC3)c(F)cc2c1=O | -4.8% (inactive)
CCCCNC(=O)c1cn(CC)c2cc(N3CCN(C(=O)c4ccco4)CC3)c(F)cc2c1=O | -5.26% (inactive)
CCn1cc(C(=O)NCCCO)c(=O)c2cc(F)c(N3CCN(C)CC3)cc21 | 6.73% (inactive)
Cc1cccn2c(=O)c(C(=O)NCCCN3CC(C)CC(C)C3)c(O)nc12 (stereo not drawn) | 0.48% (inactive)
COc1cccc2cc(C(=O)OCC(=O)NCc3ccc4c(c3)OCO4)c(=O)oc12 | 7.88% (inactive)
CS(=O)(=O)N1CCN(c2ccccc2NC(=S)NC(=O)c2cccs2)CC1 | -10.5% (inactive)
N#CCSc1nccc(/C=C/c2ccccc2)n1 | 6.91% (inactive)
O=C(O)C[C@H]1c2cc(F)ccc2S(=O)(=O)N1C1CCCC1 | -2.28% (inactive)
CC(=O)Nc1ccccc1N(C)S(=O)(=O)c1ccc(C)cc1 | -1.46% (inactive)

SMILES | inhibition
Cn1c(=O)n(C)c2cc([N+](=O)[O-])c(N3CCN(C(=O)c4ccc(Cl)cc4)CC3)cc21 | -4.31% (inactive)
CCCc1cc(=O)n2[nH]c(C)nc2n1 | 18.9% (inactive)
O=C(CC(=O)c1ccccc1O)c1ccc(F)cc1 | 3.76% (inactive)
Cc1ccc(C(=O)CC(=O)c2cc(Cl)ccc2O)cc1 | -2.62% (inactive)
Cc1cc(C)c(C(=O)CC(=O)c2ccccc2Cl)c(O)c1 | 11.6% (inactive)
Cc1ccc(O)c(C(=O)CC(=O)c2cccc(F)c2)c1 | 8.82% (inactive)
Cc1cccc(C(=O)CC(=O)c2cc(Cl)ccc2O)c1 | 1.32% (inactive)
Cc1ccc(C(=O)CC(=O)c2cccc(F)c2)c(O)c1 | 5.16% (inactive)
CC(CC(=O)NCc1ccco1)S(=O)(=O)c1ccc2c(c1)CCN2C(=O)C1CC1 (stereo not drawn) | -3.2% (inactive)
O=c1c(C/C=C/c2ccccc2)c(O)ccn1CCc1c[nH]c2ccccc12 | 4.16% (inactive)
CCOCCOC(NC(=O)c1ccccc1)(C(F)(F)F)C(F)(F)F | -1.49% (inactive)
CCOC(=O)CSc1nc(Nc2ccc3c(c2)OCO3)c2ccccc2n1 | -1.83% (inactive)
O=C(COc1ccc(Br)cc1CNCCCN1CCOCC1)Nc1ccccc1 | -6.17% (inactive)
COc1cccc(-c2nc(N)nc(SC)c2C#N)c1 | 5.06% (inactive)
CC(C)n1c(CN2CCN(C)CC2)nc2c1c(=O)n(C)c(=O)n2C | 2.65% (inactive)
O=c1[nH]c(C2CCN(S(=O)(=O)c3ccccc3)CC2)nc2c1nnn2Cc1ccc2c(c1)OCCO2 | -22.2% (inactive)
OCC1(Cc2ccc(F)cc2)CCCN(CCc2ccccc2)C1 (stereo not drawn) | 0.44% (inactive)
CCOc1ccccc1NC(=O)c1ccc2c(c1)C(=O)N(CC1CCCO1)C2=O (stereo not drawn) | -5.65% (inactive)
